# From the supplement of paper PMC4723716
# ± gives the uncertainty stated by the source. Whole data set: some 9,900 compounds, median “viability index relative to DMSO control” near 1, cut for the lowest 2% near 0.85. The entries come from a sample that favours the lowest values as a whole.
# Tested on: Plasmodium falciparum NF54 stage V gametocytes
# Test: viability index relative to DMSO control (fraction); higher = less gametocyte killing
# Conditions: 2.5 µM, incubation time: 72 h
# Method in brief: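 Compound at 2.5 µM was incubated for 72 hr at 37°C under low oxygen with P. falciparum NF54 stage V gametocytes (0.75% gametocytemia, 1.25% hematocrit, 10 µl, serum-free screening medium) in 1,536-well plates. Staining used 3 µl of 2.5 µM MitoTracker Red CMXRos plus 0.13% saponin for one to two hours, and red particles of 20–70 µm2 were counted in one imaged field per well. Each viability index is that count relative to the plate mean of solvent-only wells.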
# [1] = library set: Broad Institute DOS
SMILES,viability index [1],viability index (library set: Broad Institute Blood Stage)
COc1cccc(C#Cc2ccc([C@@H]3[C@@H](C#N)N(C(=O)c4ccccn4)[C@H]3CO)cc2)c1,1.04 ± 0.029,–
O=C(C1CCOCC1)N1CC(=O)N2[C@H](CO)[C@H](c3ccc(/C=C/c4ccccc4)cc3)[C@@H]2C1,0.99 ± 0.011,–
Cc1noc(C)c1S(=O)(=O)N(C)C[C@@H]1Oc2c(NC(=O)c3ccc(-c4nccs4)cc3)cccc2C(=O)N([C@@H](C)CO)C[C@@H]1C,0.955 ± 0.036,–
COc1ccc(C#Cc2cccc(-c3nc(C(=O)Nc4ccc(-c5ccccc5)cc4)cc4c3[C@@H](CCO)N(S(=O)C(C)(C)C)C4)c2)cc1OC (some centres undefined),1.016 ± 0.0075,–
C[C@H]1CN([C@@H](C)CO)S(=O)(=O)c2ccc(C#Cc3cccc(F)c3)cc2O[C@@H]1CN(C)S(=O)(=O)c1cn(C)cn1,0.985 ± 0.049,–
Cc1ccc(S(=O)(=O)Nc2cccc3c2O[C@H](CN(C)C(=O)Nc2ccc(C(F)(F)F)cc2)[C@@H](C)CN([C@H](C)CO)C3=O)cc1,1.02 ± 0.029,–
COC(=O)C[C@H]1CC[C@@H]2[C@H](COc3ccc(NC(=O)Nc4cccc(C#N)c4)cc3C(=O)N2C)O1,1.1 ± 0.091,–
COc1ccc(C#Cc2cccc(-c3nc(C(=O)N4CCN(Cc5ccccc5)CC4)cc4c3[C@@H](CCO)N(S(=O)C(C)(C)C)C4)c2)cc1OC (some centres undefined),0.826 ± 0.14,–
CN1C(=O)c2cc(NC(=O)Nc3ccc(Cl)cc3)ccc2OC[C@@H]2O[C@H](CC(=O)NCCN3CCCCC3)CC[C@H]21,0.955 ± 0.11,–
Cc1ccccc1-c1ccc([C@@H]2[C@H](CO)N3CCCCN(S(=O)(=O)Cc4ccccc4)C[C@@H]23)cc1,0.74 ± 0.039,–
C[C@@H]1CN([C@@H](C)CO)C(=O)c2cc(NC(=O)Cn3cnnn3)ccc2O[C@H]1CN(C)Cc1ccc(C(=O)Nc2ccccc2N)cc1,1.002 ± 0.0028,–
C[C@@H]1CCCCO[C@@H](CN(C)CC2CCCCC2)[C@H](C)CN([C@@H](C)CO)C(=O)c2cc(NS(C)(=O)=O)ccc2O1,1.08 ± 0.061,–
CS(=O)(=O)N1CC(=O)N2[C@@H](CO)[C@H](c3ccc(Br)cc3)[C@@H]2C1,1.05 ± 0.057,–
C[C@@H]1CN([C@@H](C)CO)C(=O)c2ccccc2-c2ccccc2CO[C@H]1CN(C)Cc1cccc(C(=O)O)c1,0.987 ± 0.016,–
CN(C)C(=O)[C@@H]1[C@@H](CO)[C@@H]2Cn3c(ccc(C4=CCCC4)c3=O)[C@H]1N2S(=O)(=O)c1cn(C)cn1,0.984 ± 0.045,–
O=C(c1ccncc1)N1CC(=O)N2[C@H](C1)[C@@H](c1ccc(-c3cccnc3)cc1)[C@@H]2CO,–,0.891 ± 0.059
COc1ccc2c3c([nH]c2c1)[C@@H](CO)N(Cc1nccs1)C[C@]31CCN(Cc2cccnc2)CC1,0.98 ± 0.062,–
N#C[C@H]1[C@H](c2ccc(-c3cncnc3)cc2)[C@@H](CO)N1C(=O)Cc1ccccc1,1.06 ± 0.1,–
CN(C)C(=O)c1cccc(-c2ccc3c(c2)[C@@H]2[C@@H](CCN2C(=O)c2cnccn2)[C@H](CO)N3)c1,1.17 ± 0.072,–

SMILES,viability index [1],viability index (library set: Broad Institute Blood Stage)
C[C@@H]1CN([C@@H](C)CO)C(=O)c2cc(C#Cc3ccccc3)cnc2O[C@H]1CN(C)C(=O)c1ccccc1,1 ± 0.091,–
COCC(=O)NC[C@@H]1[C@H](c2ccccc2)[C@H](CO)N1C(=O)c1ccccc1,0.986 ± 0.17,–
CC(C)C#Cc1ccc([C@@H]2[C@H](CO)N3C(=O)CN(C(=O)Cc4ccccc4)C[C@@H]23)cc1,1.1 ± 0.016,–
O=C(c1cnccn1)N1CC(=O)N2[C@@H](CO)[C@H](c3ccc(-c4cccc(F)c4)cc3)[C@@H]2C1,1 ± 0.049,–
COCC(=O)N1C[C@@]2(C1)CN([C@H](CO)c1[nH]c3cc(OC)ccc3c21)C(=O)Nc1ccccc1F,1.03 ± 0.071,–
O=C(Nc1cc(F)ccc1F)N1CCCCN2[C@H](CO)[C@H](c3ccc(C4=CCCCC4)cc3)[C@H]2C1,0.686 ± 0.018,–
O=S(=O)(c1ccc(F)cc1)N1C[C@@H]2N[C@H](C1)[C@@H]2c1ccc(/C=C/c2ccccc2)cc1,0.78 ± 0.029,–
O=C(c1ccccn1)N1C[C@H]2[C@@H](c3ccccc31)[C@@H](CO)N2C(=O)Nc1ccccc1Cl,1.05 ± 0.026,–
O=C(CC1CC1)N1CC(=O)N2[C@H](C1)[C@H](c1ccc(C#Cc3cccc(F)c3)cc1)[C@@H]2CO,0.974 ± 0.063,–
Cc1cccc(S(=O)(=O)N2CC[C@@H]3[C@H](CO)Nc4ccc(-c5ccccc5F)cc4[C@@H]32)c1,1.06 ± 0.03,–
Cc1ccccc1-c1ccc([C@@H]2[C@@H]3CN(S(=O)(=O)Cc4ccccc4)C[C@H]2N3)cc1,0.854 ± 0.034,–
C[C@H](CO)N1C[C@H](C)[C@H](CN(C)S(=O)(=O)c2cn(C)cn2)Oc2cc(C#Cc3cccc(F)c3)ccc2S1(=O)=O,0.9878 ± 0.0014,–
COc1cccc(S(=O)(=O)N2CCCCN3[C@H](CO)[C@H](c4ccc(C#CCC(C)C)cc4)[C@@H]3C2)c1,1 ± 0.078,–
CCCN(C)C[C@@H]1Oc2ncc(-c3cccc(OC)c3)cc2C(=O)N([C@H](C)CO)C[C@@H]1C,0.691 ± 0.3,–
C/C=C/c1ccc([C@H]2[C@H]3CNC[C@@H]2N3C(=O)Nc2ccc3c(c2)OCO3)cc1,1.05 ± 0.093,–
CCCC(=O)N1C[C@@]2(C1)CN([C@@H](CO)c1c2c2ccc(OC)cc2n1C)C(=O)Nc1cccc(F)c1,0.997 ± 0.13,–
CN(C)C(=O)c1cccc(-c2ccc3c(c2)[C@H]2[C@H](CCN2C(=O)c2cnccn2)[C@H](CO)N3)c1,1.1 ± 0.035,–
O=C(Cc1ccncc1)NCC[C@H]1CC[C@H](NS(=O)(=O)c2ccccc2Cl)[C@H](CO)O1,1.09 ± 0.031,–
